The test system of this assay is VDR:RXRa (NR concentration 270 nM, RXRa partner concentration 90 nM). Kind of assay: PBM binding z-score (relative to random genomic background probes); higher = stronger binding; sequences stand for … in GC…GCGATTGACAGCGTAGAATGAAGG
On the procedure:
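Protein-binding microarray (Agilent 4x180K custom design, double-stranded 60-nt probes: 5' GC cap, 34-nt variable region, 24-nt constant primer region; full probe sequence given). Purified or IVT nuclear receptor:RXRα heterodimers (3:1 NR:RXRα, mostly 270:90 nM) or homodimers were incubated for 1 h in PBS with 2% milk and no ligand, then detected with Alexa488 antibodies. Fluorescence from o1-orientation probes (~5 replicates averaged) was converted to z-scores against 500 random hg19 background probes. Variable regions are seed direct-repeat (DR0–DR5) sites, all their single-nucleotide variants and half-site ablations.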
With TATACAGGGGCAAAGGCCAGAGTACGAATGTCGA, the PBM binding z-score is 1.03.

TAGACTAGGTCATGCGGGCCAGTATAGTGTCGGC gave a PBM binding z-score of 2.46. For TCTATTAGCTGATTAGGGCAACCGAAACAGCGGA the value was 0.11; for ACAGGCAGGTGAGTGAAGGTAACTCAGCTGGACG, -0.417. As for TCAGACAGGTGAAGGTAAGTCAGGTACGCAGTCG, the figure is 0.301; as for CTCGAAAGGTCGTGCTCAGGTGATTATACCAAAC, 3.58; as for CCTCGGAGGACAGAAGGTCAGAGCGGTCCGCTTT, 1.83. As for CCTAGCTGGTCAAGGTCACACACGCTATAGGTAC, the figure is 3.75; as for TCTTGTAGAGCAGCAGGTTAAGAAAGCTGGCCAA, -0.353.

Sequence ATATGTAGGTTAAGGTTCATTCAGGTTGGTTCGC showed a PBM binding z-score of 5.06. For AGTCAAAGTTCATCTAGGTAAAGTAAGATATGCT the value was 4.84; for TCTATTAGTTGATTCGGGCAACCGAAACAGCGGA, 0.506. As for AGAATGAGGATACCAAAGATCAGGGAAACGCTTG, the figure is -0.361; as for TAGACTAGGTCATTCAGGGGCCAGTATAGAAAGC, 2.48. On to TCTGCTAGGTCAGTTGGTCAGCTCACGAGCTGCC, for which the PBM binding z-score was 0.484. For CGTCCAAGGTCAAAGGTAAGTGAAGAGATGACGG the value was 4.55. For GCTATTCGTTGAAAGGGCAACCGAATGATTCTCG the value was 0.306. As for CTACCAAGGTGAACAAGGTCGTTGGTTACTATTC, the figure is 5.92; as for TTACCAAGGTGAAGGCCGTTGATCCCTCTGTAGA, -0.121. For the sequence ATCTCTAGGTAAACGTTCAGTGAATCCCGAGGAT, the PBM binding z-score is -0.107. As for CTAACAAGGTGAACAAGGTCGTTGATTACTATTC, the figure is 6.27; as for CGTCAAAGTTGAACTAAGGTAACGTAAAGCACGC, 1.43. On to TCATATAGGTAAAAGGTGAAAGCCGGTGTGGTAA, for which the PBM binding z-score stood at 1.62. For TTACCAAGGTGAAGATCGTTGATCCCTCTGTAGA the value was -0.031; for GCGAGTGGGGCAAAGCAGGTTACCATAAGGTTGG, 0.296.

Sequence ACTATTAGTTGGGACGAGGGCAACCGATAGGTTG showed a PBM binding z-score of 0.564. As for CCGGCTGGGGCAAGGTTACCATAACGCACAGCCA, the figure is -0.269; as for GCTAGCAGGCCATTTGGGTCACGCAATGACGGGC, 1.61; as for CCTACTGGGCCAAAAAGGACATTGATGCCGATAA, 0.106. For CCTAGCAGGCCAATCTGGGTCACTGAAGGCTTGA the value was 0.552; for CCTTCTAGGTCATGGTCAGCTAATCTACAGTATG, 2.07. For GGAACGAGGGCAAACTTGATAGCATCTGTCGACG the value was 1.42. ATCGAAAGGTCGAGGTGAGTATAGAGAAAGGGAA registered a PBM binding z-score of 2.69. For CAAACTAGGTCGAGGTCAAAGTCGGTTTGTGCCA the value was 5.52. TCTCGGAGGCCACGAAGGTCAGAGCTTTCCAGAG yielded a PBM binding z-score of 3.69. As for TCGAGTAGATTAGGGGCATTCAGAATGGCGTCGA, the figure is 0.295. In turn, GGAACGAGGGCAGGTTGATAGCAGAGTTTGATGG came in with a PBM binding z-score of 0.111.

Turning to TCGAGTAGGTTAGTCGGGGCGTTCAGCCAACATA, the PBM binding z-score came out at 1.48. The sequence GCTGCTAGGTCAACTGATGGGCAGCTAAAGCTCG gave a PBM binding z-score of 1.09. For TCATATAGGTAAATGCGAGGTGAAAGTCCGATCT the value was 1.32.

Source of the values: the supplement of paper PMC6555819.
